# Experimental data: article PMC11024108
# What was measured:
# [1] = biological target: Cytochrome c oxidase assembly factor 7 (UniProt Q96BR5); test: cross-link between two proteins; affinity purification or IP with mass spectrometry; cross-linking mass spectrometry
# [2] = biological target: 10 kDa heat shock protein, mitochondrial (UniProt P61604); test: cross-link between two proteins; cross-linking mass spectrometry
# [3] = biological target: ATP synthase F(1) complex subunit epsilon, mitochondrial (UniProt P56381); test: as above
# [4] = biological target: ATPase inhibitor, mitochondrial (UniProt Q9UII2); test: as above
# Frataxin, mitochondrial = Frataxin, mitochondrial (UniProt Q16595); test: as above
# [5] = biological target: Malate dehydrogenase, mitochondrial (UniProt P40926); test: as above
# [6] = biological target: Trifunctional enzyme subunit alpha, mitochondrial (UniProt P40939); test: as above
# [7] = biological target: Trifunctional enzyme subunit beta, mitochondrial (UniProt P55084); test: as above
# [8] = biological target: Propionyl-CoA carboxylase beta chain, mitochondrial (UniProt P05166); test: co-fractionation; co-fractionation; cross-linking mass spectrometry
# 14-3-3 protein eta = 14-3-3 protein eta (UniProt P68510); test: cross-link between two proteins; cross-linking mass spectrometry
# 14-3-3 protein theta = 14-3-3 protein theta (UniProt P68254); test: as above
# [9] = biological target: ATP synthase F(1) complex subunit alpha, mitochondrial (UniProt P25705); test: as above
# [10] = biological target: Complement component 1 Q subcomponent-binding protein, mitochondrial (UniProt Q07021); test: as above
# Calnexin = Calnexin (UniProt P27824); test: cross-link between two proteins; affinity purification or IP with mass spectrometry; cross-linking mass spectrometry
# [11] = biological target: Endoplasmic reticulum resident protein 29 (UniProt P30040); test: as above
# [12] = biological target: Leucine-rich repeat-containing protein 59 (UniProt Q96AG4); test: as above
# [13] = biological target: Thioredoxin-related transmembrane protein 1 (UniProt Q9H3N1); test: as above
# [14] = biological target: Transmembrane emp24 domain-containing protein 9 (UniProt Q9BVK6); test: as above
# [15] = biological target: Pyruvate dehydrogenase E1 component subunit beta, mitochondrial (UniProt P11177); test: cross-link between two proteins; co-fractionation; cross-linking mass spectrometry
# [16] = biological target: Electron transfer flavoprotein subunit beta (UniProt P38117); test: co-fractionation; co-fractionation; cross-linking mass spectrometry
# [17] = biological target: Cytochrome b-c1 complex subunit 2, mitochondrial (UniProt P22695); test: as above
# [18] = biological target: Cytochrome b-c1 complex subunit 1, mitochondrial (UniProt P31930); test: as above
# [19] = biological target: Cytochrome b-c1 complex subunit 7 (UniProt P14927); test: cross-link between two proteins; cross-linking mass spectrometry
# [20] = biological target: Cytochrome b-c1 complex subunit Rieske, mitochondrial (UniProt P47985); test: co-fractionation; co-fractionation; cross-linking mass spectrometry
# [21] = biological target: MICOS complex subunit MIC60 (UniProt Q16891); test: cross-link between two proteins; cross-linking mass spectrometry
# [22] = biological target: BLOC-1-related complex subunit 7 (UniProt Q96B45); test: cross-link between two proteins; co-fractionation; cross-linking mass spectrometry
# [23] = biological target: ATP synthase F(0) complex subunit e, mitochondrial (UniProt P56385); test: cross-link between two proteins; cross-linking mass spectrometry
# [24] = biological target: ATP synthase peripheral stalk subunit b, mitochondrial (UniProt P24539); test: co-fractionation; co-fractionation; cross-linking mass spectrometry
# [25] = biological target: Cytochrome c oxidase subunit 4 isoform 1, mitochondrial (UniProt P13073); test: cross-link between two proteins; affinity purification or IP with mass spectrometry; cross-linking mass spectrometry
# [26] = biological target: Ras-related protein Rab-11B (UniProt Q15907); test: cross-link between two proteins; co-fractionation; cross-linking mass spectrometry
# [27] = biological target: AP-1 complex subunit beta-1 (UniProt Q10567); test: as above
# [28] = biological target: AP-2 complex subunit beta (UniProt P63010); test: as above
# [29] = biological target: Myeloid-derived growth factor (UniProt Q969H8); test: cross-linking mass spectrometry
# [30] = biological target: Peptidyl-prolyl cis-trans isomerase B (UniProt P23284); test: cross-link between two proteins; cross-linking mass spectrometry
# [31] = biological target: Neutral alpha-glucosidase AB (UniProt Q14697); test: cross-link between two proteins; co-fractionation; cross-linking mass spectrometry
# Chain of Trifunctional enzyme subunit alpha, mitochondrial (P40939 whole entry): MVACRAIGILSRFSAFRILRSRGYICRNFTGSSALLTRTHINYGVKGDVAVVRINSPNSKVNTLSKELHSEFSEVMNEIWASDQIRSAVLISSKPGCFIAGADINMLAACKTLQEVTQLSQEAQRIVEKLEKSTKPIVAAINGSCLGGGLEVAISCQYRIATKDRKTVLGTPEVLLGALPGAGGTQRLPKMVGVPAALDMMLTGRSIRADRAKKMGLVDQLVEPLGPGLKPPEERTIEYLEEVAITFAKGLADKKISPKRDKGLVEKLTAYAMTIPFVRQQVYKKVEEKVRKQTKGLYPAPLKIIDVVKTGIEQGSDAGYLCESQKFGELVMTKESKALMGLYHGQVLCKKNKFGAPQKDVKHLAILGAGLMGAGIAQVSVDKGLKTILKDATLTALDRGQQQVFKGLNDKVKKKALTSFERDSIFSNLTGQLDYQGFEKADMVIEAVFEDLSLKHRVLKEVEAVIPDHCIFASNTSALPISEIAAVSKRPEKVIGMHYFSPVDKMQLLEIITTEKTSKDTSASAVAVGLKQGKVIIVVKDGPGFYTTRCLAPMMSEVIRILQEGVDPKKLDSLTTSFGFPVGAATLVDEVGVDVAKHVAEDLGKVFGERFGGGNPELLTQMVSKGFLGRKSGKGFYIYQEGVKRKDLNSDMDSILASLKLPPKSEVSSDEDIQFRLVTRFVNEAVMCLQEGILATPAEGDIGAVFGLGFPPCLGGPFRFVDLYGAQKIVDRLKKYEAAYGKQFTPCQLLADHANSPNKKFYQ
# Chain of 10 kDa heat shock protein, mitochondrial (P61604 whole entry): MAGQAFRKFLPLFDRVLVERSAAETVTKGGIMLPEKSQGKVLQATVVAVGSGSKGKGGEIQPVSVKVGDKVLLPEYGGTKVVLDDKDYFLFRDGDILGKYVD
# Chain of Cytochrome c, P99999 (P99999 whole entry): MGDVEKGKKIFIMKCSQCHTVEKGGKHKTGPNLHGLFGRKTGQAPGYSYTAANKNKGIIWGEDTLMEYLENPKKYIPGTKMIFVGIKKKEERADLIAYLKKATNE
# Chain of AP-2 complex subunit beta (P63010 whole entry, one chain of several): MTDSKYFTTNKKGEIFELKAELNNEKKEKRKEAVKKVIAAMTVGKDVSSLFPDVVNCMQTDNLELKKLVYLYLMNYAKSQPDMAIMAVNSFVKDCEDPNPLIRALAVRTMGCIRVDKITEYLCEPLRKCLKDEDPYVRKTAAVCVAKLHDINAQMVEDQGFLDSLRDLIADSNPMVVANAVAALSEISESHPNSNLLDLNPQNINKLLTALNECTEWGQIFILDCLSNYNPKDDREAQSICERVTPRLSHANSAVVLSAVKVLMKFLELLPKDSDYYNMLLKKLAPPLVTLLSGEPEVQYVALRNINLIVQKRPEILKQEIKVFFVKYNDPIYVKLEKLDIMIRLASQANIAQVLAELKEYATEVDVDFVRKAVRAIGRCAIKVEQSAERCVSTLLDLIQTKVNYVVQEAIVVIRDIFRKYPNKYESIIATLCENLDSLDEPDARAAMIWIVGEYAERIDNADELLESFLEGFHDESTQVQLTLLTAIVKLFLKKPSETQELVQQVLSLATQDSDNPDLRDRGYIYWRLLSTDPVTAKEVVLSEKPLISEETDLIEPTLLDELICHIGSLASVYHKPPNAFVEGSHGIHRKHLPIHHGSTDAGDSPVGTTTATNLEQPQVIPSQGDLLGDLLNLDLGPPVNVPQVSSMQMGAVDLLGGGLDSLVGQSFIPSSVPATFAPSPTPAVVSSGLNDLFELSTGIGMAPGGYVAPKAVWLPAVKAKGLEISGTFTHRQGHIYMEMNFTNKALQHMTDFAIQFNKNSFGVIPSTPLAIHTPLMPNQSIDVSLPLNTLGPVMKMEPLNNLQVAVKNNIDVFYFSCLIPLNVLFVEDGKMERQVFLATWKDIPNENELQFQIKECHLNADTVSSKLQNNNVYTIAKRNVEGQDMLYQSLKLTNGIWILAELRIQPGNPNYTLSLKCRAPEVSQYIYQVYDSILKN
# Chain of 14-3-3 protein eta (P68510 whole entry): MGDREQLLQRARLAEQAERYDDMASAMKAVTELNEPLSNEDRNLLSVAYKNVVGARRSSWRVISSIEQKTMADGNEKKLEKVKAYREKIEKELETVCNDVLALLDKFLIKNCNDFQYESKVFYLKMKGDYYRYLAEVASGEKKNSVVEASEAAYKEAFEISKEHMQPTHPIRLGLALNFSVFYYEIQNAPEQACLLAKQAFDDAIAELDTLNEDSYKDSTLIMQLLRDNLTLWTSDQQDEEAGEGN
# Chain of Cytochrome b-c1 complex subunit 2, mitochondrial (P22695 whole entry, one chain of several): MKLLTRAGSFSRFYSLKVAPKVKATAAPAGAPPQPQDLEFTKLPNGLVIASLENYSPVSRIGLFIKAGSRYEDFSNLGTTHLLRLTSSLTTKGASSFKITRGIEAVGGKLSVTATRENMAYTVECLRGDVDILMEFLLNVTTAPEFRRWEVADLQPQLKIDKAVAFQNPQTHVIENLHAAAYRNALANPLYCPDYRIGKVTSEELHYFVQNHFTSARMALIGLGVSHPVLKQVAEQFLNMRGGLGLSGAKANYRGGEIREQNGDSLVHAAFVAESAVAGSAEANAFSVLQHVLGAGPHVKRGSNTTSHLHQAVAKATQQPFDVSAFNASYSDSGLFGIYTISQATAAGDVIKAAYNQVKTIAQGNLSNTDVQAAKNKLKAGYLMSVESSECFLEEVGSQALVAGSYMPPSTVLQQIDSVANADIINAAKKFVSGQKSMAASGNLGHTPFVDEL
# Chain of Trifunctional enzyme subunit beta, mitochondrial (P55084 whole entry): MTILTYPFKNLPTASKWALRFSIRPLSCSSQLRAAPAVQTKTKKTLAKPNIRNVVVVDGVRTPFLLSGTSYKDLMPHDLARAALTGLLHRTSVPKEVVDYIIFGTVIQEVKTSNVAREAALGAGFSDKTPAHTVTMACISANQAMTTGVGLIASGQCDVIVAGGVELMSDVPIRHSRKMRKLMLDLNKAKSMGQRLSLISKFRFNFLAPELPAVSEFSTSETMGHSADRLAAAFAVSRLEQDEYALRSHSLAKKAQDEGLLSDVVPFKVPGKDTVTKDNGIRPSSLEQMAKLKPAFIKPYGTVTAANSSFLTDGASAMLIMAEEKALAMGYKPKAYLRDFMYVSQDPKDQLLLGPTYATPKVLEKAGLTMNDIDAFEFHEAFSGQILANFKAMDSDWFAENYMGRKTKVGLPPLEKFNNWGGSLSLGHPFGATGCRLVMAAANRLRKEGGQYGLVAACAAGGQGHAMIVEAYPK
# Chain of ATP synthase F(1) complex subunit alpha, mitochondrial (P25705 whole entry, one chain of several): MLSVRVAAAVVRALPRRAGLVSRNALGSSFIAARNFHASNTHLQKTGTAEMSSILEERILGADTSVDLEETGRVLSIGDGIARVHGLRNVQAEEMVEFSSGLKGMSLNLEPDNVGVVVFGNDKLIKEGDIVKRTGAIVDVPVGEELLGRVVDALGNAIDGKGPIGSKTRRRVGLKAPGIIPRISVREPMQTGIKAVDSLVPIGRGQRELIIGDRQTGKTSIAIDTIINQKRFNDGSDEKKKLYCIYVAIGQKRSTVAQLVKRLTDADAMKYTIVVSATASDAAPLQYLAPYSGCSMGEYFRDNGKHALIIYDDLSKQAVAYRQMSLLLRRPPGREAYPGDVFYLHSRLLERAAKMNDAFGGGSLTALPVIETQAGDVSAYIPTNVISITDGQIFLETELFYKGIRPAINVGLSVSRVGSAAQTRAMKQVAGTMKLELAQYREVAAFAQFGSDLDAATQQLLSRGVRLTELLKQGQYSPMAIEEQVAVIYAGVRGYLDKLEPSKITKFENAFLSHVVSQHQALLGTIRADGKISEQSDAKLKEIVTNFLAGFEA
# Chain of 14-3-3 protein theta (P68254 whole entry): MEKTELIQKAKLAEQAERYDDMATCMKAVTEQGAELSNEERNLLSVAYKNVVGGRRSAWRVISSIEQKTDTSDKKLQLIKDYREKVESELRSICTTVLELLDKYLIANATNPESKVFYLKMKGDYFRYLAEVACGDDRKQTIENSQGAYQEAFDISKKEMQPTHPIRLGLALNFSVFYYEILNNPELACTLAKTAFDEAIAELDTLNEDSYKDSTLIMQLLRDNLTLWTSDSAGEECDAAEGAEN
# Chain of Cytochrome b-c1 complex subunit 1, mitochondrial (P31930 whole entry, one chain of several): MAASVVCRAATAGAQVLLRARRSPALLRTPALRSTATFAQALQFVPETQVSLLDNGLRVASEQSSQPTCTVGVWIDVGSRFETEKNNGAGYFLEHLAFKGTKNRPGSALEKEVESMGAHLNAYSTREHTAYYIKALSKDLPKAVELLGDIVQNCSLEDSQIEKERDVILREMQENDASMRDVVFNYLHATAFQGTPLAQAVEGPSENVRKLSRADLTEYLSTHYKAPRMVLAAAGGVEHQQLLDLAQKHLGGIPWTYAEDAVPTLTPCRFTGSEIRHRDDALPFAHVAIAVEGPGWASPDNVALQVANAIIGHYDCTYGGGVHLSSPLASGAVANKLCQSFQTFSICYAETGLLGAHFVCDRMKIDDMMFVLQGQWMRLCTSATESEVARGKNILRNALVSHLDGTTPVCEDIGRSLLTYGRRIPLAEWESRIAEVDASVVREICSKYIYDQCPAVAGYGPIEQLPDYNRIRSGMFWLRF
# Chain of Myeloid-derived growth factor (Q969H8 whole entry): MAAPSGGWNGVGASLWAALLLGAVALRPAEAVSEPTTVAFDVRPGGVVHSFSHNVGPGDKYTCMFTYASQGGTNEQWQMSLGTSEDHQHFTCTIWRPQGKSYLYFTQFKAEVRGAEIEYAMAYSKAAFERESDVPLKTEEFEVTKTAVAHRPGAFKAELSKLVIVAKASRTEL
# Chain of BLOC-1-related complex subunit 7 (Q96B45 whole entry, one chain of several): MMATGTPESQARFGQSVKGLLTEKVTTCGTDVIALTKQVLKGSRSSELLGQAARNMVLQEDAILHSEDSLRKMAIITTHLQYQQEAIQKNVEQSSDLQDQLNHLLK
substance,measurement,setting,value
"Mitochondrial import inner membrane translocase subunit TIM50, Q3ZCQ8",listed as a hit,[1],yes
"ATP synthase F(1) complex subunit alpha, mitochondrial, P25705",listed as a hit,[2],yes
same,listed as a hit,[3],yes
same,listed as a hit,[4],yes
same,listed as a hit,"Frataxin, mitochondrial",yes
same,listed as a hit,[5],yes
same,listed as a hit,[6],yes
same,listed as a hit,[7],yes
"Propionyl-CoA carboxylase alpha chain, mitochondrial, P05165",listed as a hit,[8],yes
"14-3-3 protein zeta/delta, P63101",listed as a hit,14-3-3 protein eta,yes
same,listed as a hit,14-3-3 protein theta,yes
"NADPH:adrenodoxin oxidoreductase, mitochondrial, P22570",listed as a hit,[2],yes
same,listed as a hit,[9],yes
same,listed as a hit,[10],yes
same,listed as a hit,[5],yes
"Dolichyl-diphosphooligosaccharide--protein glycosyltransferase subunit 2, P04844",listed as a hit,Calnexin,yes
"Calnexin, P27824",listed as a hit,[11],yes
same,listed as a hit,[12],yes
same,listed as a hit,[13],yes
same,listed as a hit,[14],yes
"Pyruvate dehydrogenase E1 component subunit alpha, somatic form, mitochondrial, P08559",listed as a hit,[5],yes
same,listed as a hit,[15],yes
"Electron transfer flavoprotein subunit alpha, mitochondrial, P13804",listed as a hit,[16],yes
"Cytochrome c oxidase assembly factor 6 homolog, Q5JTJ3",listed as a hit,[1],yes
"Cytochrome c1, heme protein, mitochondrial, P08574",listed as a hit,[17],yes
"Cytochrome b-c1 complex subunit 2, mitochondrial, P22695",listed as a hit,[18],yes
"Cytochrome b-c1 complex subunit 8, O14949",listed as a hit,[19],yes
same,listed as a hit,[20],yes
"Cytochrome c, P99999",listed as a hit,[21],yes
same,listed as a hit,[1],yes
"Cytochrome c oxidase copper chaperone, Q14061",listed as a hit,[1],yes
"Biogenesis of lysosome-related organelles complex 1 subunit 1, P78537",listed as a hit,[22],yes
"ATP synthase F(0) complex subunit g, mitochondrial, O75964",listed as a hit,[23],yes
same,listed as a hit,[6],yes
same,listed as a hit,[24],yes
same,listed as a hit,[25],yes
"Ras-related protein Rab-11A, P62491",listed as a hit,[26],yes
"AP-2 complex subunit alpha-1, O95782",listed as a hit,[27],yes
same,listed as a hit,[28],yes
"Glucosidase 2 subunit beta, P14314",listed as a hit,[29],yes
same,listed as a hit,[30],yes
same,listed as a hit,[31],yes
